Screening data from PubChem BioAssay.
Only some compounds are listed: those with a hit (about 2% of all), similar ones and a draw of the others.
CHO-K1 Ca ag: counter-screen for M1 agonists: effect in parental CHO-K1 cells; Fluo-8 calcium fluorescence; scaled to maximal ATP response, vehicle zero; activation, % at 3 µM; 360,000 tested, 0.48% active; AID 602248; in the data active = activation above about 15%;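 also: untransfected CHO-K1 host cells lacking M1 receptor as counterscreen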
M1 PAM parental: nonselective activator or artifact in parental CHO-K1 calcium assay | activation, % at 3 µM | AID 602247 | ATP EC20, Fluo-8 calcium fluorescence; 0% at ATP EC20, 100% at ATP max | 360,000 tested, 0.02% active;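 active = activation above the run cutoff, the mean activation of all test compounds plus 3 SD, cut at about 40% in these data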;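 also: peak over basal fluorescence ratio in a 140 s read after ATP addition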
M4 ag: CHRM4 agonism in calcium assay | CHO-K1 hM4/Gqi5, Fluo-8 calcium fluorescence; vehicle 0%, full acetylcholine response 100% | activation, % at 3 µM | 360,000 tested, 0.14% active;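 active = activation above the run mean over all test wells plus 3 SD, cut at about 32% in these data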;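 also: peak over basal fluorescence ratio per well then scaled between controls; 0% = DMSO wells and 100% = acetylcholine at EC100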
Target sequence (P08173 whole entry, looked up): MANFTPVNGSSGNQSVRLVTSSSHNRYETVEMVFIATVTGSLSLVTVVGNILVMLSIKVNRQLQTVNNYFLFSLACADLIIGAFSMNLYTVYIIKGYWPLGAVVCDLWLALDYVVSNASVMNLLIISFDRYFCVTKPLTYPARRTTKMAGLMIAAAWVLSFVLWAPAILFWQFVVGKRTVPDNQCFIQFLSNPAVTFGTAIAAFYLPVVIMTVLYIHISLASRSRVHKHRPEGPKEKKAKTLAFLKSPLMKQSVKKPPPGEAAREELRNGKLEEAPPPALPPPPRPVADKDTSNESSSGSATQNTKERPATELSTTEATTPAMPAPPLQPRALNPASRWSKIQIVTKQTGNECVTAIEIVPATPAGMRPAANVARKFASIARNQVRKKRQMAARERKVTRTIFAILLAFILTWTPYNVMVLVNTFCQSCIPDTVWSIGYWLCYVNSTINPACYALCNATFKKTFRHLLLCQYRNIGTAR
M4 antag: blocks acetylcholine activation of human M4 receptor. inhibition, % at 3 µM. CHO-hM4 cells, ACh EC80, Fluo-8 calcium fluorescence. 360,000 tested, 0.73% active;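 active = inhibition above its plate's cutoff, the mean inhibition of sample wells plus 3 SD, cut at about 27% in these data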;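 also: 0% = acetylcholine EC80 with DMSO and 100% = DMSO without agonist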
M4 PAM: CHRM4 positive allosteric modulation | P08173 | CHO-K1 hM4/Gqi5, Fluo-8 calcium fluorescence, ACh EC20; 0% = ACh EC20, 100% = maximal ACh | activation, % at 3 µM | 360,000 tested, 0.4% active | AID 624126;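 active = activation above its plate's cutoff, the mean activation of sample wells plus 3 SD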
CHO-K1 Ca antag: counter-screen for M1 antagonists: effect in parental CHO-K1 cells | AID 602250 | 360,000 tested, 0.6% active | inhibition, % at 3 µM | ATP-induced calcium, Fluo-8 fluorescence;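 active = inhibition above a per-plate cutoff, the plate's mean sample inhibition plus 3 SD, cut at about 24% in these data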;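 also: 0% = DMSO plus EC80 ATP and 100% = DMSO alone without ATP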
An asterisk follows results filed as active; ! = not confirmed by another sample.

SMILES | CHO-K1 Ca ag | M1 PAM parental | M4 ag | M4 antag | M4 PAM | CHO-K1 Ca antag
COc1ccccc1N1CCN(/N=C\c2ccccc2)CC1 | 0 | -4 | 0 | -11 | 6 | 7
O=C(NCC1CCCO1)c1cccc(NS(=O)(=O)c2ccc(Br)cc2)c1 (stereo not drawn) | 4 | 6 | 4 | -3 | 5 | -9
Cc1cc(C)c2c(=O)n(CC(=O)Nc3ccc(Br)c(C)c3)sc2n1 | 1 | 1 | 2 | 7 | 4 | -1
CCCCNc1c(-c2ccc(OC)c(SC(C)CC)c2)nc2cc(C)ccn12 (stereo not drawn) | 1 | 20 | 12 | 31*! | -11 | -11
Cc1nc2sccn2c(=O)c1S(=O)(=O)NCC1CCN(Cc2ccccc2Cl)CC1 | 1 | 17 | 0 | 34* | -22 | -17
CC(=O)c1ccc(NC(=O)CNC2CCCCC2)cc1 | 20* | 2 | 2 | -4 | -3 | 1
CC(=O)c1cn(CC(=O)Nc2cccc(C)c2C)c2ccccc12 | 11 | 6 | 16 | 1 | -14 | 7
Cn1c(CNC(=O)c2ccco2)nnc1SCC(=O)Nc1cccc(F)c1 | 1 | 18 | 1 | 3 | 4 | -10
Cc1ccc(-n2nc3ccc(N)cc3n2)cc1C | -1 | 14 | 1 | -4 | 16* | -1
CN(C(=O)Nc1ccccc1)C1CCCCC1 | 4 | -13 | 13 | 1 | -26 | 6
COc1ccc(Cl)cc1NC(=O)CSc1sc2c(O)cc(=O)[nH]c2c1C#N | 1 | 9 | 7 | 4 | 23* | -9
CN1C=CC=C/C1=C1\SC(=S)N(c2ccccc2)C1=O | 0 | -5 | 1 | -5 | 17* | 10
COc1ccc(/C=C2/C(=O)N(c3ccccc3)N=C2C)cc1Br | 2 | 9 | 6 | -15 | -9 | -4
Cc1csc(-c2ccc3cc(Cl)cc(Cl)c3n2)n1 | 0 | 16 | 1 | -12 | 21* | -5
Cc1cnc(C(=O)Nc2nnc(SCc3c(Cl)cccc3Cl)s2)cn1 | 1 | 32 | 1 | -10 | 2 | -19
CCC1(c2ccc(F)cc2)NC(=O)N(CC(=O)N(C)C2CCS(=O)(=O)C2)C1=O (stereo not drawn) | 2 | 20 | 0 | 4 | 4 | -1
COc1cc(/C=C2\SC(=S)N(C(C(=O)O)c3ccccc3)C2=O)ccc1O (stereo not drawn) | 29* | -15 | 40* | 22 | -21 | 7
O=C(CNC(=O)c1ccco1)OCc1ccc(Br)cc1 | 0 | -2 | 1 | -10 | -3 | 3
CC1(C(=O)NS(=O)(=O)c2ccc(F)cc2F)CCN1C(=O)Cc1ccc(Cl)cc1Cl (stereo not drawn) | 0 | -9 | 0 | 0 | 1 | 27*
COc1ccc(N/C=C(\C#N)c2nc3ccccc3n2C)c(OC)c1 | 2 | 17 | 7 | 28* | -15 | 9
CN(C)CCCCCCCCCCC(=O)/C=N/O | 0 | -5 | 0 | -2 | -5 | 1
CCCc1ccc2oc(C(=O)N3CCC(C(N)=O)(N4CCCCC4)CC3)c(C)c2c1 | 0 | -6 | 1 | -5 | -2 | -6
CCN(Cc1nc2ccccc2c(=O)[nH]1)C(=O)c1cc(C2CC2)nn1-c1ccccc1 | 4 | 12 | 15 | 0 | -8 | -8
CC(=O)c1sc(NC(=O)CCS(=O)(=O)c2ccccc2)nc1C | 1 | 0 | 1 | 1 | 17* | 1
C=C1CC2(OC1=O)c1ccccc1CCc1ccccc12 | 1 | 12 | 3 | 48* | -8 | 3
O=C(OCCN1C(=O)c2cccc3c(N4CCOCC4)ccc(c23)C1=O)c1ccccc1Cl | 18* | -7 | 25 | 40* | -15 | 23
CCN(CC)S(=O)(=O)c1csc(C(=O)Nc2ccccn2)c1 | 0 | -8 | 1 | -1 | -3 | 27*
